Compound activity from PubChem.
Rows were chosen to be rich in hits. Some 21% of all compounds tested hit in one or more screens of this group.
VP16 counter: VP16 counterscreen qHTS for inhibitors of ROR gamma transcriptional activity; Drosophila S2 Gal4-VP16 UAS-luciferase, luminescence, 20 h; Potency, µM (titrated, usually from 53.6 µM), actives largely listed as inhibitors; 310,000 tested, 3.5% active;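 note: Gal4-VP16 expression switched on by copper sulfate through the metallothionein promoter; nearly all actives have a fitted effect of over 50% in size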
ELG1 repair inh: qHTS screen for small molecules that inhibit ELG1-dependent DNA repair in human embryonic kidney (HEK293T) cells expressing luciferase-tagged ELG1. HEK293T ELG1-luciferase reporter, luminescence, 16 h; DNA damage induced by 5-fluorouridine. AID 504467, 2011. Potency, µM (highest dose often 46.1 µM), hits mostly inhibitors. 330,000 tested, 2.3% active; note: nearly all actives have a fitted effect of over 55% in size
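5-Fluorouridine DNA damage + compound/DMSO, 2,000 cells/well, 16 h, 37 °C/5% CO2. ONE-Glo, 30 min RT, luminescence. Readout = decrease in reporter signal.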
IL1B secr inh: qHTS for Inhibitors of Inflammasome Signaling: IL-1-beta AlphaLISA Primary Screen; THP-1 LPS/ATP IL-1B secretion, AlphaLISA, 16 h; active compounds read low; activity change, % at 57.5 µM; 360,000 tested, 4.7% active; AID 743279, 2014; in the data active = activity change below about -50%; inconclusive = mostly about -30% to -49%
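THP-1 cells pretreated 1 hr with compounds (up to 57.5 uM final), then stimulated with LPS (250 ng/mL final) plus ATP (1.25 mM final); secreted IL-1B measured by AlphaLISA after 16 hr, decreased signal indicating inhibition.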
DT40 TDP1 CPT: qHTS for Inhibitors of human tyrosyl-DNA phosphodiesterase 1 (TDP1): qHTS in cells in presence of CPT. chicken DT40 Tdp1-/-;hTDP1 cells + 20 nM CPT, ATP luminescence, 48 h. Potency, µM (top dose mostly 46.2 µM), most hits filed as inhibitors. 420,000 tested, 12% active; note: nearly all actives have a fitted effect of over 55% in size
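Chicken DT40 Tdp1-/- cells complemented with human TDP1, 400 cells/well, exposed to compounds plus 20 nM camptothecin for at least 48 h at 37 C; viability read as ATP content by CellTiter-Glo luminescence.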
DT40 TDP1 no CPT: qHTS for Inhibitors of human tyrosyl-DNA phosphodiesterase 1 (TDP1): qHTS in cells in absence of CPT. AID 686978, 2013. DT40 Tdp1-/- hTDP1 cells, no CPT, ATP luminescence, 48 h. Potency, µM (titrated, usually from 46.2 µM), hits mostly inhibitors. 420,000 tested, 15% active; note: nearly all actives have a fitted effect of over 55% in size
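A cellular qHTS used chicken DT40 cells lacking endogenous Tdp1 but carrying stably transfected human TDP1. Compounds were applied without camptothecin, and cell growth kinetics were judged by ATP-dependent luminescence after ≥48 hr.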
RORg inh: qHTS for inhibitors of ROR gamma transcriptional activity; Nuclear receptor ROR-gamma (Mus musculus), P51450; Drosophila S2 Gal4-RORgamma UAS-luciferase reporter, 20 h; Potency, µM (titrated, usually from 53.6 µM), hits mostly inhibitors; 310,000 tested, 5.4% active; AID 2551, 2010; note: nearly all actives have a fitted effect of over 60% in size
Target sequence (P51450 whole entry, looked up, the tested form may be a part): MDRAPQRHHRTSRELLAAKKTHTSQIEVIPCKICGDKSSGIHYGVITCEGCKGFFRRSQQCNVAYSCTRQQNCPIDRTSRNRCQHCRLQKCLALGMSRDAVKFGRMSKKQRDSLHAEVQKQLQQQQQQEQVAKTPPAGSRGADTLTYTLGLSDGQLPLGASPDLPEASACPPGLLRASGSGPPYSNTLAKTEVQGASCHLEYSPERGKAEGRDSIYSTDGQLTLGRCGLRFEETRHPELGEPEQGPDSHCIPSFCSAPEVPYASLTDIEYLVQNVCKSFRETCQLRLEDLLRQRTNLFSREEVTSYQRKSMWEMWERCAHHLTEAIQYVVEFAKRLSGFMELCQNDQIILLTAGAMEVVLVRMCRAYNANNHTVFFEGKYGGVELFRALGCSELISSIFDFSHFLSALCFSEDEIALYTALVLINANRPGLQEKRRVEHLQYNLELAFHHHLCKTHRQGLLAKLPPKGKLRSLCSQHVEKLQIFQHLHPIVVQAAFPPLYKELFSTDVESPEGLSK
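ROR gamma transcriptional activity was tracked as Gal4-UAS luciferase output in stably transfected Drosophila Schneider cells, with compound added 1 hr before 700 uM copper sulfate induction and a 20 hr ambient-temperature incubation.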
Hits are given with their value; i = inactive; ? = inconclusive; nt = no result given. Unless noted, calls come from the whole dose curve; as a rule, active = well fitted curve in the direction sought with a large enough effect; inconclusive = small, poorly fitted or top-dose-only effect, or another doubt; inactive = no such curve, though single readings can be large; an effect the other way counts as inactive or inconclusive.

SMILES	VP16 counter	ELG1 repair inh	IL1B secr inh	DT40 TDP1 CPT	DT40 TDP1 no CPT	RORg inh
Cc1cc(/C=N/NC(=O)c2ccccc2F)c(C)n1-c1ccccc1	?	?	i	i	i	12.6µM
CCOC(=O)Cc1cc(=O)[nH]n(-c2ccccc2)c1=O	nt	nt	i	i	i	nt
CCOC(=O)c1scc(-c2ccc(C)cc2)c1S(=O)(=O)Nc1cc(Cl)ccc1OC	nt	nt	nt	5.8µM	3.3µM	nt
CC1(C)Cc2ccccc2-c2nnc(SCC(=O)N3CCN(c4ccccc4)CC3)n21	i	14.6µM	?	?	?	i
CCOC(=O)c1cccc(NS(=O)(=O)c2cc(-c3cnc(C4CC4)o3)ccc2C)c1	nt	nt	nt	2.59µM	2.06µM	nt
O=C(NCC(c1ccccc1)c1ccccc1)c1nn(-c2ccccc2Cl)nc1CO	nt	nt	nt	?	23.1µM	nt
COC(=O)COc1ccc(S(=O)(=O)Nc2ccc3c(c2)OCCO3)cc1C	?	?	-73.4	?	?	?
O=C(c1ccccc1)N(c1ccccc1)c1ccccc1O	nt	nt	i	14.6µM	16.4µM	nt
CCC(C)(Oc1ccc(C2(c3ccc(OC(C)(CC)C(=O)O)cc3)CCCCC2)cc1)C(=O)O (stereo not given)	i	nt	nt	i	i	i
COc1ccc(-c2nn(-c3ccccc3)cc2/C=N/NC(=O)c2ccc3c(c2)OCO3)cc1	i	?	nt	nt	nt	2.51µM
Cc1cc(C)cc(C(O)c2ncc(-c3ccccc3F)[nH]2)c1 (stereo not given)	nt	nt	i	?	?	nt
CCN1CCCC1Cn1c(-c2ccccc2)nc2c(NCCOC)nc(C)nc21 (stereo not given)	i	nt	nt	nt	nt	i
CCOC(=O)N1CCN(C(=O)Nc2sc3nc4n(c(=O)c3c2C)CCC(C)CC4)CC1 (stereo not given)	i	?	i	?	?	i
O=C1c2cccc3cccc(c23)C(=O)C1(O)O	nt	nt	-94	1µM	2.3µM	nt
CSc1cccc(NC(=O)c2ccc3c(c2)CCCN3S(C)(=O)=O)c1	nt	nt	nt	16µM	?	nt
C=CCn1c(C)cc(C(=O)CSc2nnc(C3CC3)n2C2CC2)c1C	nt	?	i	?	?	nt
O=C(NNC(=O)c1csc(-c2cccnc2)n1)c1ccccc1	i	i	i	i	i	i
Cc1ccc(NC(=O)CCN2CC(C)OC(C)C2)cc1 (stereo not given)	i	i	i	i	i	i
CC(=O)Nc1ccc(/C=C/c2ccc3cccc([N+](=O)[O-])c3n2)cc1	i	i	i	?	?	i
COc1ccc(C(C)=O)cc1CSc1nc(NCCc2ccccc2)c2ccccc2n1	nt	nt	nt	18.4µM	10.3µM	nt
Cc1ccc(C(=O)NNC(=O)c2ccc3ccccc3c2)cc1	nt	nt	i	i	?	nt
CC(C)N(C(=O)c1ccc(Cc2cn(C)c3ccccc23)nc1)C(C)C	nt	nt	i	?	?	nt
CCn1c(C)nc2cc(C(=O)NN=Cc3ccc([N+](=O)[O-])cc3)ccc21	nt	i	i	i	i	nt
N#CCCN(C(=O)COC(=O)CCc1ccccc1)c1ccccc1	i	i	i	i	i	i
CC(=O)Nc1ccc(NC(=O)C(C)Sc2nnc(C3CC3)n2-c2ccccc2)cc1 (stereo not given)	nt	i	i	i	i	nt
SMILES	VP16 counter	ELG1 repair inh	IL1B secr inh	DT40 TDP1 CPT	DT40 TDP1 no CPT	RORg inh
Cc1ccc(N/C=C/C(=O)c2sc(-c3ccccc3)nc2C)cc1	i	?	i	?	23µM	i
COc1ccc(-c2noc(CN(C(=O)c3ccoc3C)C(C)C)n2)cc1	i	?	i	i	?	i
Cc1cccc(C(=O)N2CCN(CCNC(=O)C(=O)Nc3ccc(F)cc3)CC2)c1	i	i	i	i	?	i
CC(=O)N1CCN(C(=O)c2cc3c(s2)CCC(C)C3)CC1 (stereo not given)	nt	?	i	i	i	nt
COc1ccc(NC(=O)CSc2nnc(C3CCCCC3)n2-c2ccccc2)cc1	i	i	i	15µM	18µM	i
O=C(COC(=O)c1cc([N+](=O)[O-])ccc1NCCO)Nc1cccc(S(=O)(=O)N2CCCC2)c1	nt	?	i	29µM	13µM	nt
CC(C)(C)c1cc(-c2csc(Nc3ccccc3)[n+]2Cc2ccc(C(=O)O)cc2)cc(C(C)(C)C)c1O	i	16µM	i	?	?	i
COc1cc(/C=C2/SC(=S)N(Cc3ccccc3)C2=O)cc(Cl)c1O	?	i	i	16.4µM	13µM	?
CCN(CC)c1ncnc2c1cnn2Cc1ccc(Cl)cc1	i	?	?	21µM	?	?
CCOc1ccc(C[C@H]2NC(=O)CCSSC[C@@H](C(=O)N3CCC[C@H]3C(=O)N[C@@H](CCCN)C(=O)NCC(N)=O)NC(=O)[C@H](CC(N)=O)NC(=O)[C@H]([C@@H](C)O)NC(=O)[C@H]([C@@H](C)CC)NC2=O)cc1	i	nt	nt	i	i	i
Cc1ccc2sc(N(CCCN(C)C)C(=O)c3ccc(S(=O)(=O)N(C)Cc4ccccc4)cc3)nc2c1C	nt	?	-92.6	?	?	nt
O=C(O)Cc1sc(Nc2ccc(C(=O)O)cc2)nc1-c1ccccc1	nt	nt	nt	i	i	nt
Cc1ccc(NC2=CC(c3ccccc3F)N(c3ccc(C)cc3)C2=O)cc1 (stereo not given)	nt	nt	nt	i	?	nt
CCSc1nc2c(c(=O)[nH]c(=O)n2C)n1CC(O)COc1ccc(Cl)cc1 (stereo not given)	nt	nt	nt	?	9.2µM	nt
CC/C(=N\O)c1c(O)c2c(n(-c3ccccc3)c1=O)CCCC2	?	i	i	i	i	?
O=S(=O)(c1ccccc1)N1CCC2(CCCN(c3ccncc3)C2)CC1	?	nt	nt	2.06µM	1.16µM	i
O=C(NCCOc1nc(N2CCOCC2)nc(N2CCOCC2)n1)Nc1ccc(Cl)cc1	i	?	i	i	i	i
COc1ccc(S(=O)(=O)NNC(=O)C2Cc3c(ccc4ccccc34)O2)cc1 (stereo not given)	i	?	i	16µM	21µM	?
CCC(C)C(NC(=O)C1CCC(C)CC1)C(=O)NCCCN1CCCCC1CC (stereo not given)	i	i	-63	i	i	i
COc1cccc([C@@H]2Oc3ccc(Br)cc3C[C@H]2OC(=O)N[C@H](C)C2CCCCC2)c1	i	nt	nt	nt	nt	i
Cc1ccc(S(=O)(=O)N2CCOCC2)cc1NC(=O)CSc1nnc2cc(C)c3ccccc3n12	i	18.4µM	i	?	23.1µM	i
CCc1cccc(CC)c1NC(=S)NCCc1ccc(O)c(O)c1	i	i	?	23µM	?	13µM
CCOc1cc(CNC2CCCC2)c(Cl)cc1OCC(=O)Nc1ccccc1	i	i	i	18µM	18µM	i
